Only some compounds are listed: those with a hit (about 2.2% of all), similar ones and a draw of the others.
IEC-6 tox: counter-screen for KLF5 inhibitors: cytotoxicity in IEC-6 cells; IEC-6 cytotoxicity, luminescence viability; inhibition, % at 5 µM; 0.78% of 290,000 active; AID 1825; in the data active = inhibition above about 22%;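 note: 0% = plate median of test compound wells and 100% = cytotoxic reference compound wells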
Ba/F3 V617F tox: reduce viability of Ba/F3 cells dependent on JAK2V617F; Ba/F3 EpoR-JAK2V617F viability, ATP luminescence; inhibition, % at 5.6 µM; 1.1% of 220,000 active; AID 1446;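 active = inhibition above the campaign mean plus 3 SD over all tested compounds, cut at about 24% in these data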;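 note: cytokine-independent growth of Ba/F3 cells driven by EpoR plus mutant JAK2; 0% = DMSO-treated cells and 100% = JAK inhibitor I control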
aSyn UTR inh: 5' untranslated region of α-synuclein, MLPCN primary screen. AID 1813. alpha-synuclein 5'UTR reporter, inhibitor activity. inhibition, % (tested at 7.5 µM). 0.82% of 300,000 active; in the data active = inhibition above about 60%;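 note: H4 neuroglioblastoma cells stably carrying SNCA 5'UTR luciferase fusion; 0% = DMSO wells and 100% = positive control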
APP transl inh: APP translation inhibition; 0.82% of 190,000 active; SH-SY5Y APP 5'UTR-luciferase reporter, luminescence; inhibition, % at 2 µM; AID 1285;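 active = inhibition above a set limit, derived from the sample mean plus 3 SD, cut at about 45% in these data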
KLF5 inhibitor: suppresses KLF5 promoter-driven expression; DLD-1 KLF5 promoter-luciferase reporter, luminescence; inhibition, % at 5 µM; 0.23% of 290,000 active;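 active = inhibition above a per-plate limit of that plate's mean compound inhibition plus 3 SD, cut at about 60% in these data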;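 note: 0% = DMSO wells and 100% = LY294002 at 200 µM; higher means less KLF5 promoter-driven luciferase light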
BaF3 tox: counter-screen for JAK2V617F inhibitors: parental Ba/F3 viability inhibitors | CellTiter-Glo ATP luminescence | inhibition, % at 5.6 µM | 1.1% of 220,000 active;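 active = inhibition above a per-campaign cutoff, the mean inhibition of all tested compounds plus 3 SD, cut at about 27% in these data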;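 note: 0% = DMSO wells and 100% = JAK Inhibitor I control wells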
* marks the source's active call; other numbers are inactive results.

For COC(=O)Nc1ccc(S(=O)(=O)N2CCCc3ccccc32)cc1 the results were IEC-6 tox 74*, Ba/F3 V617F tox 85*, aSyn UTR inh 84*, APP transl inh 90*, KLF5 inhibitor 51 and BaF3 tox 79*.
For Cn1nc(-c2ccc(N3CCCCC3)c(NC(=O)c3ccco3)c2)c2ccccc2c1=O the results were IEC-6 tox -1, Ba/F3 V617F tox 0, aSyn UTR inh 67*, APP transl inh 11, KLF5 inhibitor -20 and BaF3 tox 4.
`Cc1c(C(=O)N/N=C/c2c(O)ccc3ccccc23)nnn1-c1nonc1N` gave IEC-6 tox 0, aSyn UTR inh 63* and KLF5 inhibitor 48.
Screening Nc1nc(N)c2cc(Sc3ccc4ccccc4c3)ccc2n1 returned IEC-6 tox 81*, Ba/F3 V617F tox 96*, aSyn UTR inh 96*, KLF5 inhibitor 26 and BaF3 tox 101*.
Screening CN(Cc1cnccn1)C(=O)CC1C(=O)NCCN1Cc1ccc(F)cc1Cl (stereo not given) returned IEC-6 tox 3, aSyn UTR inh -8 and KLF5 inhibitor 10.
For O=C(Nc1ccc(Cc2ccncc2)cc1)c1cc([N+](=O)[O-])ccc1N1CCOCC1 the results were IEC-6 tox 4, Ba/F3 V617F tox -4, aSyn UTR inh 22, APP transl inh 8, KLF5 inhibitor -13 and BaF3 tox 2.
`COc1cc(/C=C2\CC(C(C)(C)C)C/C(=C\c3cc(OC)c(OC)c(OC)c3)C2=O)cc(OC)c1OC` (stereo not given) gave IEC-6 tox -2, aSyn UTR inh 80* and KLF5 inhibitor -9.
For N=C(N)N=Nc1c(O)[nH]c2ccc(Br)cc12 the results were IEC-6 tox 4, Ba/F3 V617F tox 6, aSyn UTR inh 6, APP transl inh -11, KLF5 inhibitor 19 and BaF3 tox 5.
CCCCCC(C)NC(=S)NC(=O)c1cc(S(=O)(=O)N2CCOCC2)ccc1C (stereo not given) was read as IEC-6 tox 4, Ba/F3 V617F tox -4, aSyn UTR inh 66*, APP transl inh 0, KLF5 inhibitor -2 and BaF3 tox 42*.
For Cc1oc2c(c1C(=O)c1ccccc1)C(=O)C(=O)c1ccccc1-2 the results were IEC-6 tox 2, Ba/F3 V617F tox 5, aSyn UTR inh 127*, APP transl inh -92, KLF5 inhibitor -103 and BaF3 tox -3.
For [2H]C(CCOS(N)(=O)=O)c1ccc(C(C)(C)C)cc1 (stereo not given) the results were IEC-6 tox 13, aSyn UTR inh 80* and KLF5 inhibitor 7.
`Cc1ccccc1CSc1nc2[nH]ncc2c(=O)[nH]1` gave IEC-6 tox 6, Ba/F3 V617F tox 2, aSyn UTR inh -13, APP transl inh 1, KLF5 inhibitor -12 and BaF3 tox 9.
Screening CCCCCCCC(=O)N/N=C(\C)c1ccc(O)cc1O returned IEC-6 tox 2, Ba/F3 V617F tox -5, aSyn UTR inh 41, APP transl inh -1, KLF5 inhibitor -31 and BaF3 tox -1.
For CSc1ncc(Cl)c(C(=O)Nc2ccc(C)c(C)c2)n1 the results were IEC-6 tox 2, aSyn UTR inh 16 and KLF5 inhibitor -8.
Cc1cccc(N(CC(=O)NC(C)(C)C)C(=O)CCC(=O)Nc2ccccn2)c1 was read as IEC-6 tox 1, aSyn UTR inh 2 and KLF5 inhibitor -7.
`O=C(Cn1c(=S)[nH]c2ncccc2c1=O)NCCc1ccccc1` gave IEC-6 tox -2, Ba/F3 V617F tox 3, aSyn UTR inh 5, APP transl inh 15, KLF5 inhibitor 9 and BaF3 tox 3.
Screening CCC1=Nc2cc(C(=O)NCCCOC(C)C)ccc2Sc2ccccc21 returned IEC-6 tox 1, Ba/F3 V617F tox -2, aSyn UTR inh -10, APP transl inh 15, KLF5 inhibitor -3 and BaF3 tox 5.
Screening CC(C)(C)c1cc(Cl)c(O)c(NC(=S)NC(=O)c2cccnc2)c1 returned IEC-6 tox 7, Ba/F3 V617F tox 2, aSyn UTR inh 80*, APP transl inh -10, KLF5 inhibitor 40 and BaF3 tox 10.
For CCCC(=O)NC(c1ccc(OC)c(OC)c1)c1cc(Cl)c2cccnc2c1O (stereo not given) the results were IEC-6 tox -1, Ba/F3 V617F tox -5, aSyn UTR inh 50, APP transl inh 53*, KLF5 inhibitor -3 and BaF3 tox 2.
`O=C1C(=O)c2ccc(-c3ccccc3)cc2-c2ccccc21` gave IEC-6 tox 2, Ba/F3 V617F tox -1, aSyn UTR inh 119*, APP transl inh -10, KLF5 inhibitor -14 and BaF3 tox 1.
For CCSc1nnc(-c2ccc(S(=O)(=O)N3CCOCC3)cc2)n1C the results were IEC-6 tox 8, aSyn UTR inh 10 and KLF5 inhibitor 3.
C=C1C(=O)C=C2CN(C(=O)c3ccccc3)[C@@](Cc3ccc(F)cc3)(C(=O)OC)[C@@H]12 was read as IEC-6 tox 27*, Ba/F3 V617F tox 97*, aSyn UTR inh inconclusive, APP transl inh 96*, KLF5 inhibitor -6 and BaF3 tox 92*.
`O=C(Nc1cccc(-c2nc3ccccc3o2)c1)c1ccc(N2C(=O)C3C4C=CC(C4)C3C2=O)cc1` (stereo not given) gave IEC-6 tox -4, Ba/F3 V617F tox 0, aSyn UTR inh 88*, APP transl inh -11, KLF5 inhibitor -32 and BaF3 tox 1.
For COc1ccc(-c2c[n+]3c(n2-c2ccccc2)SCC3)cc1 the results were IEC-6 tox 2, Ba/F3 V617F tox 73*, aSyn UTR inh 10, KLF5 inhibitor -13 and BaF3 tox 61*.
For Cc1ccc(C(=O)N2CCC(N3CCC(C(=O)N4CCOCC4)CC3)CC2)cc1C the results were IEC-6 tox -5, aSyn UTR inh 6 and KLF5 inhibitor -18.
Screening O=C(/C=C/c1ccc(Cl)cc1)N1CCN(Cc2ccccc2)CC1 returned IEC-6 tox 8, aSyn UTR inh 4 and KLF5 inhibitor -29.
For Cc1nn(C)c(C)c1/C=C(/C(=O)C(C)C)n1cncn1 the results were IEC-6 tox 3, Ba/F3 V617F tox 2, aSyn UTR inh -10, KLF5 inhibitor -25 and BaF3 tox -5.
For COc1ccc(-c2cc(=O)c3c(OC)c(OC)c(OC)c(OC)c3o2)cc1OC the results were IEC-6 tox 1, Ba/F3 V617F tox 4, aSyn UTR inh 29, APP transl inh 8, KLF5 inhibitor -19 and BaF3 tox -4.
`O=C(O)c1cccc(S(=O)(=O)Nc2ccccc2C(=O)NCCc2ccccc2)c1` gave IEC-6 tox -1, aSyn UTR inh -64 and KLF5 inhibitor -40.
Screening CCc1ccc(C(=O)/C=C/c2ccc([N+](=O)[O-])o2)cc1 returned IEC-6 tox 0, Ba/F3 V617F tox -3, aSyn UTR inh -151, APP transl inh 54*, KLF5 inhibitor 0 and BaF3 tox 2.
`Cc1ccc(C#CC[N+](C)(C)CC#Cc2ccccc2)cc1` gave IEC-6 tox 2, Ba/F3 V617F tox 85*, aSyn UTR inh 29, APP transl inh 10, KLF5 inhibitor 0 and BaF3 tox 68*.
For COc1ccc(-c2c(C)nc3c(-c4ccccn4)cnn3c2N)cc1 the results were IEC-6 tox -5, aSyn UTR inh -181 and KLF5 inhibitor -175.
COc1ccc(CN=C(N)N=C(N)N)cc1Cl was read as IEC-6 tox 0, Ba/F3 V617F tox 4, aSyn UTR inh -2, APP transl inh -15, KLF5 inhibitor -21 and BaF3 tox 22.

Screening results (PubChem BioAssay)
